# According to publication PMC5540273 (PLoS ONE, 2017):
# Legend:
# Conditions in all cases: concentration: 1 μM,replicates: in singlicate; n = 1
# FGFR1 = tested on: FGFR1
# FGFR2 = tested on: FGFR2
# FGFR3 = tested on: FGFR3
# FGFR4 = tested on: FGFR4
# FGR = tested on: FGR
# FLT1 = tested on: FLT1
# FLT3-autoinhibited = tested on: FLT3-autoinhibited
# FLT3 = tested on: FLT3
# FLT4 = tested on: FLT4
# FRK = tested on: FRK
# FYN = tested on: FYN
# GAK = tested on: GAK
# GCN2(Kin.Dom.2,S808G) = tested on: T1, GCN2(Kin.Dom.2,S808G)
# T1 construct: gene EIF2AK4
# GRK1 = tested on: GRK1
# GRK2 = tested on: T2, GRK2
# T2 construct: gene ADRBK1
# GRK3 = tested on: T3, GRK3
# T3 construct: gene ADRBK2
# GRK4 = tested on: GRK4
# GRK7 = tested on: GRK7
# GSK3A = tested on: GSK3A
# GSK3B = tested on: GSK3B
# 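Also: KINOMEscan kinase panel screen.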
SMILES,%Inh (FGFR1) [%],%Inh (FGFR2) [%],%Inh (FGFR3) [%],%Inh (FGFR4) [%],%Inh (FGR) [%],%Inh (FLT1) [%],%Inh (FLT3-autoinhibited) [%],%Inh (FLT3) [%],%Inh (FLT4) [%],%Inh (FRK) [%],%Inh (FYN) [%],%Inh (GAK) [%],"%Inh (GCN2(Kin.Dom.2,S808G)) [%]",%Inh (GRK1) [%],%Inh (GRK2) [%],%Inh (GRK3) [%],%Inh (GRK4) [%],%Inh (GRK7) [%],%Inh (GSK3A) [%],%Inh (GSK3B) [%]
Cc1occc1-c1nc(N)c(OC[C@@H](N)Cc2c[nH]c3ccccc23)cc1-c1cc2c(C)n[nH]c2cn1 [GSK1660450],49,4,0,0,91.6,31,0,0,25,75,87,87,0,74,0,0,49,87,95.7,97.9
CC(C)Nc1cc(-c2ccc3c(N)n[nH]c3c2)nc(N)n1 [GSK2221681],20,0,5,5,3,18,0,0,14,3,33,0,0,0,0,0,34,0,0,4
CCN(CC)CCCCNc1ncc2cc(-c3c(Cl)cccc3Cl)c(NC(=O)NC(C)(C)C)nc2n1,98.6,96.4,95.5,28,90.3,99,24,98.1,83,96.2,87,42,53,12,22,28,7,0,0,26
COc1ccc(C[C@@H](CN)NC(=O)c2cc(Br)c(-c3ccnc4[nH]ccc34)s2)cc1.Cl.Cl [GSK1389063],95.8,83,69,93.2,53,82,42,98,73,29,0,56,40,99.8,67,96,39,98.8,0,8
Cl.Cl.Nc1nc(-c2ccc3c(N)n[nH]c3c2)cc(N2CCCC(NC(=O)c3ccccc3)C2)n1 (stereo not shown) [GSK2286775],0,0,11,0,8,16,2,0,0,0,34,2,0,0,0,19,55,0,0,15
CN(C)CCOc1ccc(-c2cc(-c3c[nH]nc3-c3ccccn3)ccn2)cc1 [GW835314],47,17,31,8,7,0,35,59,11,10,15,75,0,17,0,12,3,0,0,7
Cl.Cl.NC[C@H](Cc1ccc(C(F)(F)F)cc1)NC(=O)c1cc(Br)c(-c2ccnc3[nH]ccc23)s1 [GSK1487252],14,17,24,57,31,62,23,63,54,15,15,0,4,93.7,35,75,8,95.3,0,18
CC(C)N1C(=O)Cc2cc(Nc3ncc(C(F)(F)F)c(NCc4cccc(S(C)(=O)=O)c4)n3)ccc21,38,52,43,16,5,62,57,97.6,89,0,4,14,17,25,0,4,28,10,47,0
Nc1nc(Nc2ccccc2)cc(-c2ccc3c(N)n[nH]c3c2)n1 [GSK2225749],17,10,18,0,0,10,19,2,9,0,12,63,0,0,74,0,73,0,0,0
O=C(NCCNc1ccnc(NCc2ccc(F)cc2)n1)c1cc2ccccc2s1 [GSK1379944],6,10,20,79,29,27,0,0,1,15,17,33,6,0,0,34,0,0,6,78
C[C@@H]1CCN(C(=O)CC#N)C[C@@H]1N(C)c1ncnc2[nH]ccc12,0,0,0,0,1,0,0,0,0,0,8,19,0,15,0,0,0,25,0,0
C=CC(=O)Nc1cc2c(Nc3ccc(F)c(Cl)c3)ncnc2cc1OCCCN1CCOCC1 [GW781483],0,0,0,0,14,15,2,27,0,30,0,66,,0,19,3,39,0,0,0
C[C@@H](Oc1cc(-c2cnn(C3CCNCC3)c2)cnc1N)c1c(Cl)ccc(F)c1Cl,22,0,24,0,46,28,31,40,4,36,15,2,0,15,16,0,10,0,68,36
